Screening results as filed in PubChem BioAssay.
This is a sample that favours compounds with a hit; in the whole collection about 2.3% have one here.
GLD-1 TGE inh: GLD-1-TGE RNA interaction inhibition (C. elegans); Q17339; purified GLD-1 + fluorescein TGE RNA, fluorescence polarization; inhibition, % at 5.96 µM; 320,000 compounds, 0.44% hits;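 active = percent inhibition above a per-plate cutoff, the plate mean of test compounds plus 3 SD, cut at about 30% in these data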;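 also: 0% = DMSO wells with GLD-1 and probe and 100% = wells lacking GLD-1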
BCLXL inh: blocks human Bcl-xL binding to Bim BH3 peptide; GST-Bcl-xL / FITC-Bim BH3 peptide fluorescence polarization; AID 2129; inhibition, % at 10.9 µM; Q07817; 320,000 compounds, 0.7% hits;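 active = inhibition above the mean of all tested compounds plus 3 SD, cutoff set per campaign, cut at about 30% in these data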;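 also: 0% = DMSO wells and 100% = unlabeled Bim-BH3 peptide competitor; inhibitors lower millipolarization by displacing the labeled peptide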
Target sequence (Q07817 whole entry, looked up): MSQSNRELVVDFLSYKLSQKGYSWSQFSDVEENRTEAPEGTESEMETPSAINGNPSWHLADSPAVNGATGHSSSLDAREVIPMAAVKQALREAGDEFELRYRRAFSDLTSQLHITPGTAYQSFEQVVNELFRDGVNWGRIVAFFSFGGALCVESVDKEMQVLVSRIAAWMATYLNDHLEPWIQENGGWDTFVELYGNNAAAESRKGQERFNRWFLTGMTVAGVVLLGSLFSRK
Mcl1-Noxa inh: disrupts binding of human Mcl-1 to Noxa peptide. Q07820. TR-FRET Mcl-1/Noxa peptide binding, 2 h. inhibition, % at 21.7 µM. 220,000 compounds, 1.5% hits;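 active = compounds that cut the protein-peptide binding signal by more than 50% relative to plate controls in a single-dose test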;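 also: His-tagged Mcl-1 with rhodamine Noxa BH3 peptide and terbium anti-His antibody; 0% = Mcl-1 plus Noxa peptide wells and 100% = peptide-only wells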
Target sequence (Q07820 whole entry, looked up): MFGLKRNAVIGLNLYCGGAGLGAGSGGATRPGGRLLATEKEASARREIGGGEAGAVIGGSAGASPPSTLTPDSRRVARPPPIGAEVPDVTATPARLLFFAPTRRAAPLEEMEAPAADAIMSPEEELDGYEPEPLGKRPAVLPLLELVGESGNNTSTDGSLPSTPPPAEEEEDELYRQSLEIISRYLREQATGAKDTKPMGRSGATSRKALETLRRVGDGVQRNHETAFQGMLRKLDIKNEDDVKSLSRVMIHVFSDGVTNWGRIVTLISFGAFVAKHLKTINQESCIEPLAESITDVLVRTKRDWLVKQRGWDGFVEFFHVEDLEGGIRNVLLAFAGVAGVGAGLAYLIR
Mcl1 Bid PPI: disrupts binding of human Mcl-1 to Bid peptide | Q07820 | TR-FRET Mcl-1/Bid-Dy647 peptide binding, 1536-well | inhibition, % at 21.7 µM | 220,000 compounds, 0.97% hits;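 active = compounds that cut the binding signal by more than half at the single screening dose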;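 also: His-tagged Mcl-1 with europium anti-His antibody binding Bid BH3 peptide; 0% = Mcl-1 plus peptide wells and 100% = peptide-only wells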
Mcl-1 Bim block: human Bim-Mcl-1 interaction inhibition. 190,000 compounds, 0.1% hits. AID 1009. Bead-based flow cytometry, Bim peptide-Mcl-1 binding. inhibition, % at 10 µM; in the data active = inhibition above about 40%;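 also: 0% = no compound tracer wells and 100% = peptide blocker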
MCL1-BIM inh: MCL1-BIM-BH3 interaction inhibition (human); Q07820; 320,000 compounds, 0.68% hits; inhibition, % at 10.9 µM; GST-MCL1 / FITC-Bim-BH3 fluorescence polarization;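 active = inhibition above the mean inhibition of all tested compounds plus 3 SD, set per campaign, cut at about 40% in these data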;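 also: 0% = DMSO wells and 100% = unlabeled Bim-BH3 peptide control; higher means more loss of mP so more displacement of Bim peptide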
Active calls of the source: *; nt = not tested or not shown.

SMILES	GLD-1 TGE inh	BCLXL inh	Mcl1-Noxa inh	Mcl1 Bid PPI	Mcl-1 Bim block	MCL1-BIM inh
CCN(CC)c1ccc(NC(=O)CN2CCN(CC(=O)Nc3ccccc3OC)CC2)cc1	-2	5	nt	nt	nt	5
Cc1ccc(N2CCN(C(=O)N3CCOCC3)CC2)c(C)c1	4	-1	-10	-14	2	-4
COc1cccc(/C=c2/s/c(=C(\C#N)C(=O)N3CCOCC3)n(-c3ccccc3)c2=O)c1	2	4	43	53*	3	9
Cc1cccc(C(=O)Nc2ccnc(-c3ccncc3)n2)c1	-3	7	-6	-10	0	5
CC1CC(C)CN(CCOCCSc2ccccc2)C1 (stereo unspecified)	2	7	18	69*	-5	7
Cc1ccc2[nH]c(O)c(N=Nc3nc4ccccc4s3)c2c1	-3	10	95*	51*	nt	22
CCN(c1ccc(NC(=O)c2ccc(Cl)nc2)cc1)C(C)C	0	4	79*	-61	0	-2
O=C(Nc1ccccc1)Nc1ccc2ocnc2c1	-3	7	-1	-22	1	-2
O=C(O)CCn1c2ccccc2c2nc3ccccc3nc21	5	18	nt	nt	nt	16
Cc1ccc(Nc2nnc(SCC(=O)NCc3ccco3)s2)cc1	nt	nt	53*	-73	-3	nt
Cc1cccc(NC(=O)CSc2nc(COc3ccccc3)nc3ccccc23)c1C	-1	4	-4	33	-3	6
COc1ccccc1NC(=O)c1ccc2[nH]c(C)c(C)c2c1	-1	4	nt	nt	nt	1
Nn1c(SCC(=O)NCCN2C(=O)CSC2=O)nnc1-c1ccc(OC(F)F)cc1	1	-8	nt	nt	nt	-10
O=C(/C=C/c1ccc(O)c(O)c1)c1ccc(S(=O)(=O)N2CCCCCC2)cc1	11	1	65*	-44	-2	21
Cc1c(OCC(=O)NCCN2CCOCC2)ccc2c(-c3ccccc3)cc(=O)oc12	3	-1	nt	nt	nt	-7
O=C1NC(=O)/C(=C/c2ccc(-c3cc(C(=O)O)ccc3Cl)o2)S1	3	21	nt	nt	nt	42*
Cc1ccc(Cl)c(OCCCCN(C)Cc2ccccc2)c1	2	6	16	52*	-4	-3
Cc1nc(NCc2ccc3c(c2)OCO3)c2nnn(Cc3ccccc3)c2n1	5	2	-2	33	-3	-6
COc1ccc(Cn2nnnc2C(c2ccc(N(C)C)cc2)N2CCC(C(N)=O)CC2)cc1 (stereo unspecified)	-6	5	54*	-42	0	14
CCc1cccc2sc(N3CCN(C(=O)c4ccc([N+](=O)[O-])o4)CC3)nc12	1	4	nt	nt	nt	-2
N#CC1=C(N)N2C(=C(C#N)C1c1ccc(Br)cc1)Nc1ccccc12 (stereo unspecified)	-2	-1	50	51*	-5	-17
Cc1cccc2nc(CSc3nc4ccc([N+](=O)[O-])cc4[nH]3)c(Br)n12	-3	-12	60*	-41	-4	-5
CCc1ccc2c(COn3nnc4ccc(S(=O)(=O)N(C)C)cc43)cc(=O)oc2c1	6	0	12	53*	-9	-5
Cn1c(N)c(C(=O)NCc2ccccc2)sc1=S	2	34*	17	-7	-12	26
CCOc1cc(N2CCOCC2)c(OCC)cc1NC(=O)c1cnccn1	8	nt	nt	nt	nt	nt
SMILES	GLD-1 TGE inh	BCLXL inh	Mcl1-Noxa inh	Mcl1 Bid PPI	Mcl-1 Bim block	MCL1-BIM inh
CCOC(=O)c1ccc(S(=O)(=O)N2CCN(CC(O)COc3ccc(C#N)cc3)CC2)cc1 (stereo unspecified)	-3	3	nt	nt	nt	9
CS(=O)(=O)c1ccc(C(=O)Nc2ccc(N3CCCC3)cc2)c(Cl)c1	-2	1	67*	-32	-1	2
COc1ccccc1/C=N/NC(=O)c1ccc(NC(=O)c2cccc([N+](=O)[O-])c2)cc1	-1	3	11	-4	-3	10
Cc1ccc(-n2c(O)c(/C=N/Nc3ccc(S(=O)(=O)N4CCOCC4)cc3[N+](=O)[O-])c3ccccc3c2=O)c(C)c1	-1	8	78*	-7	4	11
CCOC(=O)c1c(C)[nH]c(C)c1C(=O)COC(=O)CCc1ccccc1	0	nt	nt	nt	nt	nt
COc1cccc(N2CCN(C3CC(=O)N(c4ccc(Cl)c(Cl)c4)C3=O)CC2)c1 (stereo unspecified)	6	2	12	59*	-1	8
C#CCOCCOCCOCCNc1nc(N2CCN(C(=O)[C@H](CCC(=O)O)n3cc(C(N)CC(C)C)nn3)CC2)nc(N2CCN(C(=O)[C@H](CCC(=O)O)n3cc(C(N)[C@H](C)CC)nn3)CC2)n1 (stereo partly specified)	5	1	36	76*	1	3
Cc1cc(SCC(=O)N/N=C/c2ccc(O)cc2O)nc2ccccc12	-5	2	nt	nt	nt	13
CC(C(=O)Nc1cc([N+](=O)[O-])ccc1Cl)N1CCN(c2ccc(O)cc2)CC1 (stereo unspecified)	2	14	78*	-62	-1	21
COc1ccc(N/C=C2\CCOC2=O)cc1	7	4	29	-101	0	3
COc1cc(/C=N/NC(=O)c2cccnc2)ccc1OC(=O)c1ccc([N+](=O)[O-])cc1	4	-1	58*	34	1	-1
CCOC(=O)COc1ccccc1C(=O)c1cnn(-c2ccccc2)c1	2	5	nt	nt	nt	13
CCC(CC)N1CCN(C(=O)c2cc(OC)c(OC)c(OC)c2)CC1	13	7	nt	nt	nt	7
CCOc1ccc(CC(=O)NCc2ccc3c(c2)cc(C)n3C)cc1	11	1	7	-46	0	5
c1ccc(N2CCN(c3nc(-c4cccs4)nc4ccccc34)CC2)cc1	1	-3	0	-9	5	-4
CNc1ccc(Br)cc(C(=O)/C=C/c2cccc(Cl)c2Cl)c1=O	nt	nt	106*	92*	0	nt
O=C1c2ccccc2S(=O)(=O)c2cc(N3CCC(C(=O)N4CCCCC4)CC3)ccc21	-15	17	nt	nt	nt	-15
O=c1nc(/C=C/c2cc([N+](=O)[O-])ccc2Cl)cc(C(F)(F)F)[nH]1	-1	8	13	2	2	8
O=C(O)C1CN(c2nc(Cl)ccc2[N+](=O)[O-])C1	4	3	14	-26	0	4
COc1ccc(-c2nn(C)c(=O)c3ccccc23)cc1CNC(=O)NC1CCCCC1	5	-3	-19	62*	1	-15
O=C(COC(=O)c1ccccn1)NC1CCCCC1	5	3	3	2	66*	8
N#Cc1ccc(S(=O)(=O)N2CCC(C(=O)N3CCN(Cc4ccc5c(c4)OCO5)CC3)CC2)cc1	-3	-5	nt	nt	nt	3
CC(C)(C)C(=O)CSc1nc(N)cc(=O)[nH]1	8	7	6	-44	-1	1
COCCNC(=O)c1noc2c1CCc1cc(OC)ccc1-2	3	0	65*	1	-4	9
Cc1cccc(/C=C2\Oc3cc(OS(C)(=O)=O)ccc3C2=O)c1	11	9	12	-16	-4	7
O=C(OCC(=O)N1CCN(C(=O)c2ccco2)CC1)c1cncc(Br)c1	3	3	nt	nt	nt	3
COc1ccc(N)cc1-n1c(C)ccc1C	11	38*	21	-85	2	46*
CCOCCn1c(N2CCCC2)nc2c1c(=O)[nH]c(=O)n2C	0	1	nt	nt	nt	8
